{"source": "PubChem BioAssay (NCATS)", "note": "Inconclusive results are not listed. A number with no mark means an inactive call. The source made the active and inactive calls. Unless noted, the call rests on the fitted dose curve; in most records, active means well fitted curve in the direction sought with a large enough effect in the repeat runs; inconclusive means weak or mixed curves; inactive means no such curve, though single readings can be large; an effect the other way counts as inactive or inconclusive. On the % scale 0 is the no-effect control and ±100 the full control effect."}
{"molecular_target": "Calcium and integrin-binding protein 1 (Homo sapiens) (UniProt Q99828)", "sequence (Q99828 whole entry, looked up)": "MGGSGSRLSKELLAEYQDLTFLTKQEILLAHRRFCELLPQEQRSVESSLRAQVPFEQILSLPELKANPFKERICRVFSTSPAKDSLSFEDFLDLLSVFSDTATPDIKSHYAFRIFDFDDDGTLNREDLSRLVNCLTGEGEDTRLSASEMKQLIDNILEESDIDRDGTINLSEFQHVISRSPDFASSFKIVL", "assay": "Primary qHTS for Identification of Calcium Integrin Binding Protein 1 (CIB1) Competitor (AID 1508620; active means well fitted curve in the direction sought with a large enough effect; an effect the other way counts as inactive or inconclusive;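 further: GST tagged CIB1 binding a fluorescein labelled alphaIIb integrin peptide tracer; top concentration of the series differs between compounds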)", "conditions": "CIB1-GST / FITC-alphaIIb peptide fluorescence polarization; series mostly up to 114 µM; activity change, negative = inhibition: at the top concentration", "summary_of_the_method": "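Fluorescence polarization competition: CIB1-GST (1 uM final) preincubated with compound 15 min at room temperature, then FITC-labeled alphaIIb peptide (100 nM final) added for another 15 min. Polarization read at Ex 480/Em 540.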", "units": {"activity change, negative = inhibition": "%"}}
{"smiles": "N#Cc1cnc2c(Cl)cc(NCc3cn(CCN4CCCCCC4)nn3)cc2c1Nc1ccc(F)c(Cl)c1", "activity change, negative = inhibition": 1.47}
{"smiles": "O=[N+]([O-])c1cn2c(n1)OC[C@@H](OCc1ccc(-c3ccc(OC(F)(F)F)cc3)nc1)C2", "activity change, negative = inhibition": 4.06}
{"smiles": "CNC(=O)c1ccc2c(c1)CCO[C@H]2CCN1CCN(c2ccc(OC)cc2)CC1", "activity change, negative = inhibition": 4.83}
{"smiles": "Cc1nc(C#Cc2ccnc(Cl)c2)c(C)n1-c1ccc(OC(F)(F)F)cc1", "activity change, negative = inhibition": 0.254}
{"smiles": "CCOC(=O)C1=Cc2ccc(C(F)(F)C(F)(F)F)cc2N=C(N)C1", "activity change, negative = inhibition": -3.16}
{"smiles": "C#CC(=O)N(c1ccc(OC)cc1OC)C(C(=O)NCC(=O)OCC)c1cccs1", "note": "(stereo not drawn)", "activity change, negative = inhibition": 2.77}
{"smiles": "COC(=O)c1ccc2c(c1)[nH]c1ncnc(NCCCN3CCCCC3)c12", "activity change, negative = inhibition": 7.1}
{"smiles": "CN(C)c1cccc(Oc2cnc(Nc3cccc(O)c3)nc2)c1", "activity change, negative = inhibition": -1.83}
{"smiles": "Cc1csc2c(N[C@@H](C)CN3CCN(S(=O)(=O)c4ccc(Cl)c(Cl)c4)CC3)ncnc12", "activity change, negative = inhibition": -9.52}
{"smiles": "Cc1cnn(-c2ccccc2)c1NC(=O)COCc1ccccc1", "activity change, negative = inhibition": 2.29}
{"smiles": "CC(C)(Cc1nc(-c2ccc(O)cn2)no1)C(=O)NC1=C(C(=O)O)CCCC1", "activity change, negative = inhibition": -5.93}
{"smiles": "CC(C)c1ccc(NC(=O)Cn2cnc3c2c(=O)n(C)c(=O)n3C)cc1", "activity change, negative = inhibition": 3.06}
{"smiles": "O=c1[nH]c2cccc(N3CCN(Cc4ccc(-c5ccccc5)cc4)CC3)c2o1", "activity change, negative = inhibition": 4.06}
{"smiles": "CCO[C@H]1CN(C2CCC(O)(c3ccc4c(c3)OCO4)CC2)C[C@@H]1NC(=O)CNC(=O)c1cccc(C(F)(F)F)c1", "note": "(stereo partly drawn)", "activity change, negative = inhibition": -3.85}
{"smiles": "O=C(NCC1(c2nc(-c3ccccc3)cs2)CCOCC1)c1cccc(-c2noc(C(F)(F)F)n2)c1", "activity change, negative = inhibition": -0.75}
{"smiles": "O=C(NCc1ccc(OC(F)(F)F)cc1)C1c2c(F)cccc2C(=O)N1CCc1ccccn1", "note": "(stereo not drawn)", "activity change, negative = inhibition": 2.73}
{"smiles": "O=C(CCl)Nc1cccc(NC2=NS(=O)(=O)c3ccccc32)c1", "activity change, negative = inhibition": -4.11}
{"smiles": "Fc1ccc(-n2cc(CCCCN3CCC4(CC3)OCc3ccccc34)c3ccccc32)cc1", "activity change, negative = inhibition": 4.88}
{"smiles": "COc1cc2c(Nc3cc(F)c(Cl)c(Cl)c3)ncnc2cc1OCC1CCCN(C)CCC1", "activity change, negative = inhibition": 3.17}
{"smiles": "CNCc1cc(-c2ccccc2F)n(S(=O)(=O)c2cccnc2)c1", "activity change, negative = inhibition": 4.88}
{"smiles": "Cn1cc(-c2cnn3c(N)c(Br)c([C@@H]4CCCNC4)nc23)cn1", "activity change, negative = inhibition": 6.59}
{"smiles": "C[C@H]1[C@H](/C=C/c2ccc(-c3ccccc3C#N)cn2)[C@@H]2[C@@H](C)OC(=O)[C@@H]2C[C@@H]1C", "activity change, negative = inhibition": 0.161}
{"smiles": "Cc1ccc(F)cc1S(=O)(=O)N[C@@H]1CCN(Cc2ccc(OC(C)C)cc2)C1", "activity change, negative = inhibition": 0.597}
{"smiles": "NCCOc1cc(C(=O)Nc2cc(OCCN)c3ccccc3n2)nc(C(=O)Nc2cc(OCCN)c3ccccc3n2)c1", "activity change, negative = inhibition": -13.3}
{"smiles": "Cc1csc(N(C(=O)CSc2ccc(-c3ccccc3)nn2)C2CC2)n1", "activity change, negative = inhibition": -3.79}
{"smiles": "C[C@@H]1CCCN1CCc1cc2cc(-c3ccc(C#N)cc3)ccc2o1", "activity change, negative = inhibition": 1.28}
{"smiles": "CC(=O)Nc1nc(C)c(-c2nc(N3CCCC(O)C3)no2)s1", "note": "(stereo not drawn)", "activity change, negative = inhibition": 2.87}
{"smiles": "CC(C)C[C@@H](C(=O)N[C@@H](Cc1ccc(OCc2ccccc2)cc1)C(=O)NC(C)(C)C)N(C)Cc1ccc(C(C)(C)C)cc1", "activity change, negative = inhibition": -3.12}
{"smiles": "CC(C)(C)OC(=O)c1ncn2c1C(C)(C)Nc1ccccc1-2", "activity change, negative = inhibition": 1.74}
{"smiles": "OC1(CN2CCC(COc3noc4cccc(O[C@@H]5CCOC5)c34)CC2)CCOCC1", "activity change, negative = inhibition": -2.54}
{"smiles": "O=C(COc1ccc(C(=O)c2ccccc2)cc1)NC1CCN(Cc2ccccc2)CC1", "activity change, negative = inhibition": 0.431}
{"smiles": "FC(F)(F)c1ccc(/C=C/c2nc(COc3ccc(CCCCn4ccnn4)cc3)co2)cc1", "activity change, negative = inhibition": 7.93}
{"smiles": "c1cc(NC2CCNCC2)nc(-c2cnc3ccccn23)c1", "activity change, negative = inhibition": -10.8}
{"smiles": "CNC(=O)[C@@H](c1ccccc1)N1CCc2cc(OC)c(OC)cc2[C@@H]1CCc1ccc(C(F)(F)F)cc1", "activity change, negative = inhibition": -5.72}
{"smiles": "CCN1C(C)(C)CC(Oc2ccc(C(=O)Nc3ccc(NC(=O)Nc4cc(C(C)(C)C)on4)cc3)nc2)CC1(C)C", "activity change, negative = inhibition": -0.208}
{"smiles": "Cn1cc(-c2ccc(S(=O)(=O)n3ccc(/C=C/C(=O)Nc4ccccc4N)c3)cc2)cn1", "activity change, negative = inhibition": 11.3}
{"smiles": "CN1CCC(NC(=O)c2cc(-c3c(O)cc(O)cc3Oc3ccc([N+](=O)[O-])cc3)on2)CC1", "activity change, negative = inhibition": -8.67}
{"smiles": "COc1cc(-c2nc(N[C@H](CO)Cc3ccccc3)ccc2C(=O)NCCOc2ccccc2)cc(OC)c1OC", "activity change, negative = inhibition": 1.74}
{"smiles": "COc1ccc(CCN(C)CCCOc2nsc(-c3ccccc3)n2)cc1OC", "activity change, negative = inhibition": 6.82}
{"molecular_target": "Cytochrome P450 2D6 (Homo sapiens) (UniProt P10635)", "sequence (P10635 whole entry, looked up)": "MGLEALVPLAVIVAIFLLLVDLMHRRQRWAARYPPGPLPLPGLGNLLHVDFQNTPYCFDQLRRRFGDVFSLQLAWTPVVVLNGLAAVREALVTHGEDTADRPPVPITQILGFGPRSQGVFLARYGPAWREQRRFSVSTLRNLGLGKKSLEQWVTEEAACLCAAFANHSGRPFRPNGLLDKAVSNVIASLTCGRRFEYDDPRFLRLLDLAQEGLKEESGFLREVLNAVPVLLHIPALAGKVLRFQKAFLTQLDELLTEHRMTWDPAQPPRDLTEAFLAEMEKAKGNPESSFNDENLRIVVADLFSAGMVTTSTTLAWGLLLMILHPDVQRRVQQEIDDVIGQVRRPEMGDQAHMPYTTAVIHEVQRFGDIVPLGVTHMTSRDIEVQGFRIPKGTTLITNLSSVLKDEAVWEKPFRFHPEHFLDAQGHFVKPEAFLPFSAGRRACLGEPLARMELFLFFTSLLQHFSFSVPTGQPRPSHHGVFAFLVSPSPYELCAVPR", "assay": "Cytochrome P450 family 2 subfamily D member 6 (CYP2D6) small molecule antagonists: luciferase biochemical (cell-free) qHTS assay (AID 1645840); further: nearly all actives have a fitted effect of over 55% in size; further: potency means the concentration at half of the fitted maximal effect", "conditions": "P450-Glo CYP2D6 enzyme, luciferin luminescence, 1 h; series mostly up to 57.4 µM; activity change, negative = inhibition: at the top concentration", "summary_of_the_method": "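P450-Glo luminescent screen: recombinant CYP2D6 enzyme–proluciferin substrate mix preincubated with compound 10 min at room temperature, then NADPH regeneration added for 1 h at room temperature. Detection reagent added for 20 min; luciferin light read as relative luminescence units.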", "units": {"activity change, negative = inhibition": "%"}}
{"smiles": "N#Cc1cnc2c(Cl)cc(NCc3cn(CCN4CCCCCC4)nn3)cc2c1Nc1ccc(F)c(Cl)c1", "Potency": "0.849 µM (active)"}
{"smiles": "O=[N+]([O-])c1cn2c(n1)OC[C@@H](OCc1ccc(-c3ccc(OC(F)(F)F)cc3)nc1)C2", "activity change, negative = inhibition": 0.243}
{"smiles": "CNC(=O)c1ccc2c(c1)CCO[C@H]2CCN1CCN(c2ccc(OC)cc2)CC1", "activity change, negative = inhibition": -15.3}
{"smiles": "Cc1nc(C#Cc2ccnc(Cl)c2)c(C)n1-c1ccc(OC(F)(F)F)cc1", "Potency": "10.7 µM (active)"}
{"smiles": "CCOC(=O)C1=Cc2ccc(C(F)(F)C(F)(F)F)cc2N=C(N)C1", "Potency": "3.01 µM (active)"}
{"smiles": "C#CC(=O)N(c1ccc(OC)cc1OC)C(C(=O)NCC(=O)OCC)c1cccs1", "note": "(stereo not drawn)", "Potency": "12 µM (active)"}
{"smiles": "COC(=O)c1ccc2c(c1)[nH]c1ncnc(NCCCN3CCCCC3)c12", "activity change, negative = inhibition": -11.8}
{"smiles": "CN(C)c1cccc(Oc2cnc(Nc3cccc(O)c3)nc2)c1", "Potency": "21.3 µM (active)"}
{"smiles": "Cc1csc2c(N[C@@H](C)CN3CCN(S(=O)(=O)c4ccc(Cl)c(Cl)c4)CC3)ncnc12", "Potency": "0.425 µM (active)"}
{"smiles": "Cc1cnn(-c2ccccc2)c1NC(=O)COCc1ccccc1", "activity change, negative = inhibition": -11.2}
{"smiles": "CC(C)(Cc1nc(-c2ccc(O)cn2)no1)C(=O)NC1=C(C(=O)O)CCCC1", "activity change, negative = inhibition": 3.11}
{"smiles": "CC(C)c1ccc(NC(=O)Cn2cnc3c2c(=O)n(C)c(=O)n3C)cc1", "activity change, negative = inhibition": -0.0062}
{"smiles": "O=c1[nH]c2cccc(N3CCN(Cc4ccc(-c5ccccc5)cc4)CC3)c2o1", "Potency": "8.49 µM (active)"}
{"smiles": "CCO[C@H]1CN(C2CCC(O)(c3ccc4c(c3)OCO4)CC2)C[C@@H]1NC(=O)CNC(=O)c1cccc(C(F)(F)F)c1", "note": "(stereo partly drawn)", "Potency": "3.38 µM (active)"}
{"smiles": "O=C(NCC1(c2nc(-c3ccccc3)cs2)CCOCC1)c1cccc(-c2noc(C(F)(F)F)n2)c1", "activity change, negative = inhibition": -8.34}
{"smiles": "O=C(NCc1ccc(OC(F)(F)F)cc1)C1c2c(F)cccc2C(=O)N1CCc1ccccn1", "note": "(stereo not drawn)", "Potency": "10.7 µM (active)"}
{"smiles": "O=C(CCl)Nc1cccc(NC2=NS(=O)(=O)c3ccccc32)c1", "activity change, negative = inhibition": -4.84}
{"smiles": "Fc1ccc(-n2cc(CCCCN3CCC4(CC3)OCc3ccccc34)c3ccccc32)cc1", "Potency": "0.601 µM (active)"}
{"smiles": "COc1cc2c(Nc3cc(F)c(Cl)c(Cl)c3)ncnc2cc1OCC1CCCN(C)CCC1", "Potency": "16.9 µM (active)"}
{"smiles": "CNCc1cc(-c2ccccc2F)n(S(=O)(=O)c2cccnc2)c1", "Potency": "19 µM (active)"}
{"smiles": "Cn1cc(-c2cnn3c(N)c(Br)c([C@@H]4CCCNC4)nc23)cn1", "Potency": "10.7 µM (active)"}
{"smiles": "C[C@H]1[C@H](/C=C/c2ccc(-c3ccccc3C#N)cn2)[C@@H]2[C@@H](C)OC(=O)[C@@H]2C[C@@H]1C", "activity change, negative = inhibition": -21.4}
{"smiles": "Cc1ccc(F)cc1S(=O)(=O)N[C@@H]1CCN(Cc2ccc(OC(C)C)cc2)C1", "Potency": "0.0169 µM (active)"}
{"smiles": "NCCOc1cc(C(=O)Nc2cc(OCCN)c3ccccc3n2)nc(C(=O)Nc2cc(OCCN)c3ccccc3n2)c1", "activity change, negative = inhibition": 0.328}
{"smiles": "Cc1csc(N(C(=O)CSc2ccc(-c3ccccc3)nn2)C2CC2)n1", "activity change, negative = inhibition": -24.3}
{"smiles": "C[C@@H]1CCCN1CCc1cc2cc(-c3ccc(C#N)cc3)ccc2o1", "Potency": "13.5 µM (active)"}
{"smiles": "CC(=O)Nc1nc(C)c(-c2nc(N3CCCC(O)C3)no2)s1", "note": "(stereo not drawn)", "Potency": "4.25 µM (active)"}
{"smiles": "CC(C)C[C@@H](C(=O)N[C@@H](Cc1ccc(OCc2ccccc2)cc1)C(=O)NC(C)(C)C)N(C)Cc1ccc(C(C)(C)C)cc1", "activity change, negative = inhibition": 13.3}
{"smiles": "CC(C)(C)OC(=O)c1ncn2c1C(C)(C)Nc1ccccc1-2", "activity change, negative = inhibition": -7.35}
{"smiles": "OC1(CN2CCC(COc3noc4cccc(O[C@@H]5CCOC5)c34)CC2)CCOCC1", "Potency": "6.74 µM (active)"}
{"smiles": "O=C(COc1ccc(C(=O)c2ccccc2)cc1)NC1CCN(Cc2ccccc2)CC1", "Potency": "0.338 µM (active)"}
{"smiles": "FC(F)(F)c1ccc(/C=C/c2nc(COc3ccc(CCCCn4ccnn4)cc3)co2)cc1", "activity change, negative = inhibition": 7.14}
{"smiles": "c1cc(NC2CCNCC2)nc(-c2cnc3ccccn23)c1", "Potency": "15.1 µM (active)"}
{"smiles": "CNC(=O)[C@@H](c1ccccc1)N1CCc2cc(OC)c(OC)cc2[C@@H]1CCc1ccc(C(F)(F)F)cc1", "Potency": "4.77 µM (active)"}
{"smiles": "CCN1C(C)(C)CC(Oc2ccc(C(=O)Nc3ccc(NC(=O)Nc4cc(C(C)(C)C)on4)cc3)nc2)CC1(C)C", "Potency": "19 µM (active)"}
{"smiles": "Cn1cc(-c2ccc(S(=O)(=O)n3ccc(/C=C/C(=O)Nc4ccccc4N)c3)cc2)cn1", "Potency": "2.68 µM (active)"}
{"smiles": "CN1CCC(NC(=O)c2cc(-c3c(O)cc(O)cc3Oc3ccc([N+](=O)[O-])cc3)on2)CC1", "activity change, negative = inhibition": -16.5}
{"smiles": "COc1cc(-c2nc(N[C@H](CO)Cc3ccccc3)ccc2C(=O)NCCOc2ccccc2)cc(OC)c1OC", "Potency": "12 µM (active)"}
{"smiles": "COc1ccc(CCN(C)CCCOc2nsc(-c3ccccc3)n2)cc1OC", "Potency": "1.51 µM (active)"}
